Compound activity (PubChem)
Most compounds without a hit are left out; they make up all but 7.6% or so of the library.
MCF10A rereplic – induces DNA re-replication in MCF 10a normal breast cells. 350,000 tested, 2.9% active. AID 624296. Potency, µM (highest dose often 46.1 µM), usual class: activators. MCF 10A DNA re-replication, Hoechst nuclear intensity, 48 h; also: nearly all actives have a fitted effect of over 50% in size
SW480 rereplic – inducers of DNA re-replication in SW480 colon cancer cells | SW480 DNA re-replication, Hoechst DNA content imaging, 48 h | Potency, µM (doses to about 46.1 µM), usual class: activators | 340,000 tested, 1.8% active | AID 624297; also: nearly all actives have a fitted effect of over 55% in size
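Per well, 250 cells were exposed to pinned compound for 48 hr. Nuclear DNA was visualised with Hoechst (40 min, 37 C) and total object intensity recorded by fluorescence scanning.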
KCNH2 3.1 block – inhibitors of human KCNH2 3.1 potassium channel isoform; U2OS KCNH2 3.1, thallium flux FluxOr; stronger effect = lower value; activity change, % (tested at about 1.8 µM); 340,000 tested, 0.95% active;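 active = maximum activity change below -70%; inconclusive = maximum activity change from -70% to -50%; inactive = maximum activity change above -50%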;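 also: thallium influx rate constant from kinetic fluorescence after stimulation buffer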
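We transduce U2OS cells with the mutant 3.1 virus, culture them overnight, load FluxOr with Red40 quencher for 45 min, then add stimulation buffer and read kinetically for 2 min to derive a normalized rate constant.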
hERG WT inh – KCNH2 (human, wildtype) channel inhibition; Q12809; U2OS, BacMam KCNH2, thallium flux FluxOr; stronger effect = lower value; activity change, % at 1.84 µM; 340,000 tested, 0.37% active; AID 720551;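 active = maximum activity change below -70%; inconclusive = maximum activity change between -70% and -50%; inactive = maximum activity change above -50%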
Target sequence (Q12809 whole entry, looked up): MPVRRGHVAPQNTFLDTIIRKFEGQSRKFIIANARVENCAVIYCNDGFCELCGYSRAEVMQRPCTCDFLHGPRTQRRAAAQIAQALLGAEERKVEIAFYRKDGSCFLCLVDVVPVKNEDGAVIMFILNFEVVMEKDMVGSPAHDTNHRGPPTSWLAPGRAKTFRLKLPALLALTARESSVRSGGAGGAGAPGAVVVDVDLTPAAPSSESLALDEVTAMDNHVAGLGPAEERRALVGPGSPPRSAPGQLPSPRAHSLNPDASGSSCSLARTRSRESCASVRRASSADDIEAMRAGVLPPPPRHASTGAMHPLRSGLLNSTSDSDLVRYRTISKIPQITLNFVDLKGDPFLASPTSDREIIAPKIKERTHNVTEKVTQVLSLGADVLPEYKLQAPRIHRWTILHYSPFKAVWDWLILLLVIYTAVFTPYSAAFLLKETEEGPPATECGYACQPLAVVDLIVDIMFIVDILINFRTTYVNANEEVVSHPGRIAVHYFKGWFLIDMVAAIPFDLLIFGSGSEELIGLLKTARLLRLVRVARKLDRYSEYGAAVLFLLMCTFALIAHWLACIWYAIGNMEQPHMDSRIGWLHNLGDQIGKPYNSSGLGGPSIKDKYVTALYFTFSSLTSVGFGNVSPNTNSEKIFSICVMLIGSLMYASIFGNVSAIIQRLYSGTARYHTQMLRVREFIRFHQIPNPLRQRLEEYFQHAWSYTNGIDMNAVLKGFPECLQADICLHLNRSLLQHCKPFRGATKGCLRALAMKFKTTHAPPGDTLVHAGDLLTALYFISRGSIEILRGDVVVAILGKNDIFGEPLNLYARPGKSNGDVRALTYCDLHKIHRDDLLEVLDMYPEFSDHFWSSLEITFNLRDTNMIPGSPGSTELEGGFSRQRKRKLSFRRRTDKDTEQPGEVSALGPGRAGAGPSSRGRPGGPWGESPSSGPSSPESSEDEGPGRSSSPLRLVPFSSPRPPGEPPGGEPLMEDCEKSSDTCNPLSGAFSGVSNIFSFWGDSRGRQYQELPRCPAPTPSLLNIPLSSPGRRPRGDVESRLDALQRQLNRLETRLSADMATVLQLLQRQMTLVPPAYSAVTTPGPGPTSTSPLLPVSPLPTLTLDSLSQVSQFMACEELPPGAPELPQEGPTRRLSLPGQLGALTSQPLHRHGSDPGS
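U2OS cells transduced with wild-type KCNH2 virus are loaded with FluxOr dye for 45 min, and thallium flux is measured in kinetic reads before and after stimulation buffer. Rate constants are normalized to DMSO controls.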
KB-3-1 tox – KB-3-1 parental cell cytotoxicity | KB-3-1 viability, CellTiter-Glo ATP luminescence, 72 h | Potency, µM (highest dose often 46.1 µM), hits mostly cytotoxic | 400,000 tested, 1.4% active; also: nearly all actives have a fitted effect of over 60% in size
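Cytotoxicity measured as CellTiter-Glo luminescence after 72 h at 37 C. Compound titrations were pinned onto drug-naive KB-3-1 parental adenocarcinoma cells grown in DMEM with 10% FBS, and normalized data fitted to concentration-response curves.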
KB-V1 MDR tox – kills drug-selected multidrug resistant KB-V1 cells. KB-V1 MDR cells viability, CellTiter-Glo, 72 h. Potency, µM (doses to about 46.1 µM), hits mostly cytotoxic. 400,000 tested, 3.4% active; also: nearly all actives have a fitted effect of over 60% in size
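Readout: CellTiter-Glo luminescence, 10 min after addition. Cells: KB-V1 MDR subline, 72 h at 37 degrees C with compound. Analysis: corrected, normalized data fitted to concentration-effect curves.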
Hits are given with their value; ! = not confirmed by another sample; [ ] = dose if it differs, or a comment. Unless noted, calls follow the shape of the dose curve; as a rule, active = well fitted curve in the direction sought with a large enough effect; inconclusive = small, poorly fitted or top-dose-only effect, or another doubt; inactive = no such curve, though single readings can be large; an effect the other way counts as inactive or inconclusive.

How did Cc1cc2c(C(C)C)c(O)c(O)c(C=O)c2c(O)c1-c1c(C)cc2c(C(C)C)c(O)c(O)c(C=O)c2c1O do in these assays?
MCF10A rereplic: inconclusive; SW480 rereplic: 13µM!; KB-3-1 tox: 1.5µM; KB-V1 MDR tox: inconclusive

Results for O=C1NC2C(O)C(O)C(O)C(O)C2c2cc3c(c(O)c21)OCO3 (stereo not given) ?
MCF10A rereplic: inactive; SW480 rereplic: inactive; KCNH2 3.1 block: inactive; hERG WT inh: inactive; KB-3-1 tox: inconclusive; KB-V1 MDR tox: 0.52µM

Results for S=P(NCCSCc1ccccc1)(N1CC1)N1CC1 ?
MCF10A rereplic: 15µM; SW480 rereplic: 9.2µM; KCNH2 3.1 block: inactive; hERG WT inh: inactive; KB-3-1 tox: inactive; KB-V1 MDR tox: inactive

How did COc1ccc(CN2C(=O)NC(=O)/C(=C/c3ccc(OC)c(OC)c3OC)C2=O)cc1 do in these assays?
MCF10A rereplic: inconclusive; SW480 rereplic: inactive; KCNH2 3.1 block: inactive; hERG WT inh: inactive; KB-3-1 tox: inactive; KB-V1 MDR tox: inactive

Results for COc1ccc(CN2Cc3cnnn3-c3ccccc3C2c2ccccc2)cc1 (stereo not given) ?
MCF10A rereplic: 16µM; SW480 rereplic: inconclusive; KCNH2 3.1 block: inactive; hERG WT inh: inactive; KB-3-1 tox: inconclusive; KB-V1 MDR tox: inconclusive

How did Cc1cccc(-n2c(/C=C/c3cn(C)c4ccccc34)nc3ccccc3c2=O)c1 do in these assays?
KB-3-1 tox: inactive; KB-V1 MDR tox: inactive

What do the screens show for `CCS(=O)(=O)C(C)(C)S(=O)(=O)CC`?
MCF10A rereplic: inactive; SW480 rereplic: inactive

Results for N#Cc1cc2c(nc1SCC(=O)Nc1ccc(OC(F)(F)F)cc1)C1CCN2CC1 ?
KB-3-1 tox: inconclusive; KB-V1 MDR tox: inactive

How did Cc1ccc(NP(=O)(Oc2ccccc2)Oc2ccccc2)cc1 do in these assays?
MCF10A rereplic: inactive; SW480 rereplic: inactive[1.84 µM]; KCNH2 3.1 block: inactive; hERG WT inh: inactive; KB-3-1 tox: inactive; KB-V1 MDR tox: inactive

Results for CC(C)[C@H]1CC2C3CC=C4C[C@@H](O)CC[C@]4(C)C3CC[C@]2(C)[C@H]1O (stereo not given in full) ?
MCF10A rereplic: 18.4µM; SW480 rereplic: inconclusive; KCNH2 3.1 block: inactive; hERG WT inh: inactive; KB-3-1 tox: inactive; KB-V1 MDR tox: inactive

What do the screens show for `COc1ccc(-c2ccc(OC)c(OC)c2OC)cc1`?
MCF10A rereplic: 4.6µM; SW480 rereplic: 3.7µM; KCNH2 3.1 block: inactive; hERG WT inh: inactive; KB-3-1 tox: inconclusive; KB-V1 MDR tox: inconclusive

Results for COc1ccccc1N1CCN(CCc2c[nH]c3cc4c(cc23)OCO4)CC1 ?
MCF10A rereplic: inactive; SW480 rereplic: inactive; KCNH2 3.1 block: inactive; hERG WT inh: inactive; KB-3-1 tox: inactive; KB-V1 MDR tox: 18µM

Results for COC(=O)c1ccc(COC(=O)c2nn(C)c(=O)c3ccccc23)cc1 ?
MCF10A rereplic: inactive; SW480 rereplic: inactive; KCNH2 3.1 block: inactive; KB-3-1 tox: inactive; KB-V1 MDR tox: inactive

Results for Cc1ccccc1NC(=O)CCl ?
MCF10A rereplic: inactive; SW480 rereplic: inactive; KCNH2 3.1 block: inactive; hERG WT inh: inactive; KB-3-1 tox: 21µM; KB-V1 MDR tox: inactive

How did CCOC(=O)Cc1csc(NC(=O)c2c(O)c3ccccc3n(CCC(C)C)c2=O)n1 do in these assays?
MCF10A rereplic: inactive; SW480 rereplic: inactive; KCNH2 3.1 block: inactive; hERG WT inh: inactive; KB-3-1 tox: inconclusive; KB-V1 MDR tox: 8.2µM

What do the screens show for `COC(=O)[C@]12OC[C@]34C([C@@H](O)[C@@H]1O)[C@]1(C)CC(=O)C(O)=C(C)[C@@H]1C[C@H]3OC(=O)[C@H](O)[C@@H]24` (stereo not given in full)?
MCF10A rereplic: 14.6µM; SW480 rereplic: inactive; KCNH2 3.1 block: inactive; hERG WT inh: inactive; KB-3-1 tox: inconclusive; KB-V1 MDR tox: inactive

What do the screens show for `COC(=O)C1=C(c2ccc(-c3ccccc3)c(F)c2)C[C@@H]2CC[C@H]1N2C(=O)NCCO`?
MCF10A rereplic: inactive; SW480 rereplic: inactive; KCNH2 3.1 block: inactive; hERG WT inh: inactive; KB-3-1 tox: inconclusive; KB-V1 MDR tox: inconclusive

What do the screens show for `COC(=O)C1=C(c2ccc(-c3ccccc3)c(F)c2)C[C@@H]2CC[C@H]1N2C(=O)NCc1ccco1`?
MCF10A rereplic: 21µM; SW480 rereplic: inactive; KCNH2 3.1 block: inactive; hERG WT inh: inactive; KB-3-1 tox: inconclusive; KB-V1 MDR tox: inactive

Results for COc1cc2c3cc1Oc1c(OC)c(OC)cc4c1[C@H](Cc1ccc(cc1)Oc1cc(ccc1O)C[C@H]3N(C)CC2)N(C)CC4 ?
MCF10A rereplic: inactive; SW480 rereplic: inactive; KCNH2 3.1 block: inactive; hERG WT inh: inactive; KB-3-1 tox: inactive; KB-V1 MDR tox: inconclusive

What do the screens show for `O=[N+]([O-])c1ccc(N2CCCC2)cc1N/N=C1\CN2CCC1CC2`?
MCF10A rereplic: inactive; SW480 rereplic: 23.1µM; KCNH2 3.1 block: inactive; hERG WT inh: inactive; KB-3-1 tox: inactive; KB-V1 MDR tox: 20.6µM

Results for CCCOP(=O)(OCCC)C(Nc1ccc(C(C)C)cc1)c1ccc([N+](=O)[O-])cc1 (stereo not given) ?
MCF10A rereplic: inconclusive; SW480 rereplic: 21µM; KCNH2 3.1 block: inactive; hERG WT inh: inactive; KB-3-1 tox: inconclusive; KB-V1 MDR tox: 12µM

What do the screens show for `CC(C)COC(=O)OCN1C(=O)CN(CCN2CC(=O)N(COC(=O)OCC(C)C)C(=O)C2)CC1=O`?
MCF10A rereplic: inconclusive; SW480 rereplic: inconclusive; KCNH2 3.1 block: inactive; hERG WT inh: inactive; KB-3-1 tox: inactive; KB-V1 MDR tox: inactive

Results for COc1ccc2cc1Oc1ccc(cc1)C[C@H]1c3cc(c(OC)cc3CCN1C)Oc1c(OC)c(OC)cc3c1[C@H](C2)N(C)CC3 ?
MCF10A rereplic: inconclusive; SW480 rereplic: inconclusive; KCNH2 3.1 block: inactive; hERG WT inh: inactive; KB-3-1 tox: inconclusive; KB-V1 MDR tox: 16µM!

What do the screens show for `O=C1CN=C(c2ccccc2)c2cc([N+](=O)[O-])ccc2N1`?
MCF10A rereplic: inactive; SW480 rereplic: inactive; KCNH2 3.1 block: inactive; hERG WT inh: inactive; KB-3-1 tox: inactive; KB-V1 MDR tox: inactive

What do the screens show for `CC(C)N1CC=C(c2c[nH]c3ccccc23)CC1`?
MCF10A rereplic: inactive; SW480 rereplic: inactive; KCNH2 3.1 block: inactive; hERG WT inh: inactive; KB-3-1 tox: 2.1µM; KB-V1 MDR tox: inactive

What do the screens show for `O=C(NCC1=C(c2ccc3ccccc3c2)C[C@@H]2CC[C@H]1N2Cc1ccco1)c1ccncc1`?
KCNH2 3.1 block: inactive; hERG WT inh: inactive; KB-3-1 tox: inactive; KB-V1 MDR tox: inactive

How did CCCCCC(=O)N[C@@H](c1ccccc1)[C@@H](O)C(=O)O[C@H]1C[C@@]2(O)[C@@H](OC(=O)c3ccccc3)C3[C@](C)(C(=O)[C@H](O)C(=C1C)C2(C)C)[C@@H](OC1OCC(O)C(O)C1O)C[C@H]1OC[C@@]31OC(C)=O (stereo not given in full) do in these assays?
MCF10A rereplic: inconclusive; SW480 rereplic: 3.7µM; KCNH2 3.1 block: inactive; hERG WT inh: inactive; KB-3-1 tox: 0.21µM; KB-V1 MDR tox: inactive

Results for O=C(CSC1c2ccccc2-c2ccccc21)N/N=C/c1ccccc1O ?
MCF10A rereplic: 2.1µM; SW480 rereplic: inconclusive; KCNH2 3.1 block: inactive; hERG WT inh: inactive; KB-3-1 tox: inconclusive; KB-V1 MDR tox: 5.2µM
